NS1 function inh: blocks influenza NS1 protein function | Potency, µM (highest dose often 46.1 µM) | 0.4% of 270,000 active | AID 2326; note: actives are rising curves; nearly all actives have a fitted effect of over 50% in size
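OD600 was taken as the measure of yeast growth restored by compound in an NS1-expressing S. cerevisiae strain. Cells had been washed out of glucose medium and diluted 1:100 into galactose -URA medium, pH 6.0.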
Pf growth 48h: P. falciparum growth inhibition at 48 hours (one generation); P. falciparum luciferase growth in erythrocytes, 48 h; Potency, µM (titrated, usually from 28.7 µM), hits mostly inhibitors; 5.9% of 310,000 active; AID 504832; active = well fitted inhibition curve with a large enough effect; inconclusive = small, poorly fitted or top-dose-only effect, or another doubt; inactive = no such curve, though single readings can be large or run the other way
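A one-generation exposure of luciferase-tagged malaria parasites in RPMI 1640/Albumax erythrocyte culture, 37 C and 5% CO2. Inhibition is inferred from decreased luminescence after adding detection reagent.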
SARS PLpro yeast: SARS-CoV PLP inhibition in yeast; 0.19% of 330,000 active; S. cerevisiae expressing SARS-CoV PLpro, growth rescue; Potency, µM (series often up to 32.9 µM), hits mostly activators; note: nearly all actives have a fitted effect of over 55% in size
Shiga inhibitor: Shiga toxin inhibition; 9.2% of 290,000 active; Vero cells, Shiga toxin protein synthesis inhibition reporter; inhibition, % at 38.7 µM; in the data active = inhibition mostly above about 28%, no sharp cut-off; inactive = mostly below about 43%
Pf growth 96h: inhibits malaria parasite growth, 96 h; P. falciparum luciferase reporter growth, 96 h; Potency, µM (top dose mostly 28.7 µM), most hits filed as inhibitors; 6.9% of 320,000 active; active = well fitted inhibition curve with a large enough effect; inconclusive = small, poorly fitted or top-dose-only effect, or another doubt; inactive = no such curve, though single readings can be large or run the other way
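Erythrocytes infected with luciferase-expressing P. falciparum were dispensed at 2% hematocrit and 0.05% parasitemia (final), then incubated with compounds 96 hours at 37 C in 5% CO2. Luminescence after detection reagent addition reported growth.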
CHX counter: counter-screen for Shiga toxin inhibitors: cycloheximide protein synthesis inhibition. cell reporter, cycloheximide protein synthesis inhibition counterscreen. max response, %. 12% of 300,000 active. AID 2314; in the data active = max response mostly above about 13%, no sharp cut-off; inactive = mostly below about 14%; note: read at 38.3 µM for the half of the compounds with a filed dose
Hits are given with their value; . = inactive; ? = inconclusive; / = no result given; [ ] = dose if it differs, or a comment. Shown are actives, neighbours in structure and some others; about 21% of the full set was active somewhere. Unless noted, calls come from the whole dose curve.

SMILES	NS1 function inh	Pf growth 48h	SARS PLpro yeast	Shiga inhibitor	Pf growth 96h	CHX counter
CCOc1ccc(CCNC(=O)CN2C(=O)NC(CCSC)C2=O)cc1OCC (centres undefined)	/	.	.	.	.	.
CS(=O)(=O)c1ccc(C(=O)N2CCN(Cc3ccccc3)CC2)cc1	/	.	.	.	.	.
Cc1nn2c(nc(N3CCOCC3)c3ccccc32)c1C=C(C#N)C#N	.	.	.	.	.	.
CSCC[C@H](NC(=O)CNC(=O)CNC(=O)[C@H](CO)NC(=O)[C@H](CCCNC(=N)N)NC(=O)[C@H](CO)NC(=O)[C@H](CC(C)C)NC(=O)[C@H](CC(C)C)NC(=O)CNC(=O)[C@H](C)NC(=O)[C@H](CC(C)C)NC(=O)[C@H](CCCNC(=N)N)NC(=O)[C@H](Cc1cnc[nH]1)NC(=O)[C@@H](NC(=O)[C@@H](N)C(C)C)[C@@H](C)O)C(=O)N[C@H](C(=O)N[C@@H](CCCCN)C(=O)N[C@@H](CO)C(=O)N[C@@H](CC(N)=O)C(=O)N[C@@H](Cc1ccccc1)C(=O)N[C@H](C(=O)N1CCC[C@H]1C(=O)N[C@H](C(=O)N[C@@H](CC(N)=O)C(=O)N[C@H](C(=O)NCC(=O)N[C@@H](CO)C(=O)N[C@@H](CCCCN)C(=O)N[C@@H](C)C(=O)N[C@@H](Cc1ccccc1)C(N)=O)C(C)C)[C@@H](C)O)C(C)C)C(C)C	/	/	/	.	/	.
c1ccc(SCCc2ccncc2)cc1	.	.	.	.	.	20.4
COc1ccccc1-c1cn(-c2ccccc2)c(=S)[nH]1	.	/	.	.	?	.
CCOc1ccccc1N(C(=O)c1snc(C(N)=O)c1N)C(C(=O)NC1CCCC1)c1ccco1 (centres undefined)	.	?	.	.	.	.
NNC(=S)NCc1ccc2c(c1)OCO2	.	.	?	.	.	.
CCN1CCN(CC(=O)Nc2ccccc2)C(=O)C1=O	.	/	.	.	.	.
COc1ccccc1C1CN=NC12CCCc1ccccc1C2=O (centres undefined)	.	9.3µM	.	.	17µM	.
CCCC[C@@H](C=O)NC(=O)[C@H](CC(C)C)NC(=O)[C@H](CC(C)C)NC(C)=O	/	/	/	77	/	42
Cc1ccc(NC(=O)COc2ccc(Br)cc2C)cc1	.	.	.	91.2	.	69.8
Nc1nc(SCc2ccc(Cl)cc2)ns1	.	.	.	68.0	?	37.9
CC(CN1CCOCC1)OC(=O)c1ccc2c(c1)OCCO2 (centres undefined)	.	.	.	66	.	61
CN1C(=O)C(Cc2c[nH]c3ccccc23)NC1=S (centres undefined)	/	/	/	47	/	30
OC(CN1CCN(C(c2ccccc2)c2ccccc2)CC1)c1ccccc1 (centres undefined)	.	9.3µM	.	.	?	.
CSCC[C@H](NC(=O)[C@@H]1Cc2ccccc2CN1)C(=O)Nc1cccc(C)c1	.	.	.	.	.	.
O=c1cc(CN2CCc3ccccc32)nc2sccn12	.	/	.	.	.	.
Cc1ccc(NC(=O)CS(=O)CC(=O)N(c2ccccc2F)C(C)C(=O)NC2CCCC2)cc1 (centres undefined)	.	.	.	.	.	.
CCOc1ccc(NC(=O)[C@@H]2CCCN2C(=O)c2cccs2)cc1S(=O)(=O)N1CCCCC1	/	?	.	/	9.28µM	/
CC(Nc1nc2ccccc2n2cnnc12)c1ccccc1 (centres undefined)	.	.	.	35	.	20
Clc1ccc(-n2cc(COCc3ccccc3)nn2)cc1	/	.	.	56.6	.	.
Cc1cc(NC(=O)COc2ccccc2)ccc1Cl	.	.	.	107	?	50
Cc1sc(NC(=O)CN2CCOCC2)c(C#N)c1C	.	.	.	.	.	.
Cc1c(C(=O)N/N=C/c2ccoc2)cccc1[N+](=O)[O-]	.	.	.	.	?	.
SMILES	NS1 function inh	Pf growth 48h	SARS PLpro yeast	Shiga inhibitor	Pf growth 96h	CHX counter
Cn1c(C(=O)N2CCN(C(=O)c3ccco3)CC2)cc2c(=O)n3ccccc3nc21	.	.	.	.	4.7µM	.
Brc1ccc(OCCCCN2CCCCC2)cc1	?	.	.	.	5.22µM	.
O=C(Nc1nc(-c2ccc(S(=O)(=O)N3CCOCC3)cc2)cs1)c1ccccc1	.	8.28µM	.	.	8.28µM	.
CCc1cccc(Nc2c3c(nc4ncnn24)CCC3)c1	.	?	.	.	.	.
COc1ccc(CNC(=O)C2COc3ccccc3O2)cc1 (centres undefined)	.	.	.	39	.	29
CC(NC(=O)C12CC3CC(C1)CC(n1cncn1)(C3)C2)C12CC3CC(CC(C3)C1)C2 (centres undefined)	.	12µM	.	.	12µM	.
CCCNC(=O)c1ccc(CN2CCOCC2)cc1	.	.	.	.	.	.
CCOC(=O)/C(=N\Nc1ccccc1Cl)N(C)C1CCCCC1	/	.	.	.	.	.
COC(=O)c1c(NC(=S)NN2CCN(C)CC2)sc2c1CCC(C)C2 (centres undefined)	.	?	.	.	?	.
COc1ccc(C2/C=C\CN(C(=O)Nc3ccccc3)CC(=O)N2Cc2ccc(F)cc2)cc1 (centres undefined)	.	?	.	.	.	.
Clc1cc2nc3ccccn3c2cc1Cl	.	.	.	68	.	20
Cc1ccc2nc(NC(=O)CSCC(=O)OCC(=O)c3ccccc3)sc2c1	.	?	.	.	?	18.4
CCNC(=S)NCCN1CCCCC1	.	/	.	.	12µM	.
C/C(=N\NC(=O)c1ccc(C(=O)N/N=C(\C)c2ccco2)o1)c1ccco1	.	?	.	.	2.62µM	.
N/C(=N\OC(=O)c1ccccc1)c1ccn[nH]1	.	.	.	48.7	.	24.6
C=CCN=C1NN=C(c2cc(C)n(CC=C)c2C)CS1	.	.	.	.	.	28
Nc1[nH]c(N=NC(=O)c2ccc(Cl)cc2)c2ccccc12	.	.	.	95	?	32
O=C(Nc1ccc2oc(-c3ccc(F)cc3)nc2c1)c1ccccc1F	.	.	.	39	.	.
C(=N\Nc1ccc(-n2ccnc2)nn1)/c1ccccc1	.	.	.	.	/	.
Cc1ccc2c(c1)sc1nc(=O)n(-c3cccc(Cl)c3)c(=O)n12	.	.	.	.	.	19
CCOC(=O)c1ccc(NC(=O)Cn2nnc3ccccc32)cc1	.	.	.	92	.	32
O=C(NCCSCc1ccco1)Nc1ccc(Cl)cc1	.	.	/	101	/	29
Cc1cc(=O)oc(C)c1C(=O)NCCNC(=O)c1c(C)cc(=O)oc1C	.	.	.	.	/	.
O=C(O)C1CCC(c2ccc(-c3ccccc3)cc2)CC1 (centres undefined)	.	.	.	116	.	73
Cc1cc(NC(=O)c2ccc(C)o2)no1	.	.	.	.	?	.
SMILES	NS1 function inh	Pf growth 48h	SARS PLpro yeast	Shiga inhibitor	Pf growth 96h	CHX counter
O=C(OCc1c(Cl)cccc1Cl)c1ccncc1	.	?	.	.	12µM	.
COCCCNC(=O)c1cc2cc3cc(OC)ccc3nc2o1	.	10.4µM	.	.	.	19.7
CCCCN(C(=O)c1c(C)noc1C)c1c(N)n(CCCC)c(=O)[nH]c1=O	/	.	.	/	.	/
COc1ccc(C(=O)Cn2nc(CNc3ccc(Br)cc3)[n+]3c2CCCCC3)cc1	/	1.04µM	.	.	1.85µM	.
COCCCNC(=O)Cc1c(C)c2cc3c(cc2oc1=O)OC(C)(C)CC3	.	.[0.00184 µM]	.	.	.	.
COc1ccc(N2C3=C(C(=O)CC(C)(C)C3)C(c3cnn(C)c3)C3=C2CC(C)(C)CC3=O)cc1	.	7.38µM	.	.	4.15µM	.
CCN(CC)S(=O)(=O)c1cc(NC(=O)CSc2nc3c(cc2C#N)C(=O)CC(C)(C)C3)ccc1C	.	3.7µM	.	.	2.6µM	.
Cc1cccc2c(N=Nc3ccc(S(=O)(=O)Nc4cccc(Cl)c4)cc3[N+](=O)[O-])c(O)[nH]c12	.	6.6µM	.	.	?	.
Fc1ccc(Nc2cccc3nccnc23)cc1	.	.	.	47	.	22

Bioassay records from PubChem BioAssay.
